Source: PubChem BioAssay AID624329 (National Center for Advancing Translational Sciences (NCATS), 2012)
Results filed as inconclusive are left out. The source made the active and inactive calls. The call rests on the fitted dose curve; in most records, active means well fitted curve in the direction sought with a large enough effect; inconclusive means small, poorly fitted or top-dose-only effect; inactive means flat fitted curve, though single readings scatter.

assay: Quantitative high throughput screen for delayed death inhibitors of the malarial parasite plastid: Hit Validation with 3D7 at 48 hr using Flow Cytometry; details: P. falciparum 3D7 growth, flow cytometry SYBR/MitoTracker; fraction of growth remaining: at 50 µM (top of the series)
Text: The goal of this screen is to discover new antimalarial compounds that act by inhibiting the development of the apicoplast organelle in the malarial parasite Plasmodium falciparum. Some antibiotics, such as azithromycin and tetracycline, are known to interfere with the apicoplast translational machinery, and have a potent antimalarial effect. […] We developed a cell-based quantitative high throughput screen that leverages this "delayed death" phenotype to enrich for compounds that target the apicoplast. To detect small molecules that cause the delayed death phenotype, erythrocytes infected with firefly luciferase-expressing parasites were incubated with compounds for either one or two generations, corresponding to 48 and 96 hours, respectively. Growth inhibition was detected by a decrease in luciferase activity. Compounds that inhibited parasite growth in the second generation at least five-fold more potently than in the first generation were defined as delayed death inducing. These compounds were selected for confirmatory screening using a flow cytometry based assay. This hit validation assay used the 3D7 cell line and measured at 48 hours. NIH Molecular Libraries Probe Production Network [MLPCN] NIH Chemical Genomics Center [NCGC] MLPCN Grant: R21 NS059500 Assay Provider: David Fidock and Eric Ekland, Columbia University
Test compounds were diluted in 20 microliters of complete media (RPMI 1640 with 0.5% w/v Albumax (GIBCO), 24 mM sodium bicarbonate (Sigma) and 10 ug/mL gentamycin (Gibco)) in clear 384-well plates (Greiner). All liquid handling was conducted using a Bio Tek Precision 2000 pipetting system. Twenty microliters of infected erythrocytes, 0.2% parasitemia (for 48 hour time points) or 0.1% parasitemia (for 96 hour time points) were added to the compound dilutions (1% hematocrit, final concentration; 40 microliters, total culture volume). The assay plates were incubated for 48 hours, or 96 hours, at 37 masculine C in a humidified chamber (Billups- Rothenberg, Del Mar, CA, USA), gassed with 5%CO2/5%O2/ 90%N2. After one generation (48 hours), 5 microliters of culture were harvested and transferred to a second 384 well plate for fluorescent staining. Samples were stained with 30 microliters of 2 x SYBR Green I (Invitrogen) and 150nM MitoTracker Deep Red (Invitrogen) diluted in 0.9% NaCl, 0.2% dextrose (Baxter) supplemented with 2.5% Fetal Calf Serum (Gibco) (saline/FCS). Mature erythrocytes lack nuclei and mitochondria, therefore only parasitized erythrocytes retain the SYBR Green I and MitoTracker Deep Red. After 30 minutes at 37 masculine C, the stained cells were diluted in an additional 60 microliters of saline/FCS. The samples were harvested directly from the 384 well plate using a Hypercyt High Capacity Flow Platform (Intellicyt) paired with a C6 Flow Cytometer (Accuri). The flow cytometry files were analyzed using FlowJo software (FlowJo).

Compound | Potency | fraction of growth remaining
COc1ccccc1N1CCN(CCC(=O)Nc2ccc(F)cc2)CC1 | 18.3 µM (active) | 
Clc1ccc(-c2c[n+](Cc3ccc(Cl)cc3Cl)c3n2CCCCC3)cc1 | 5.64 µM (active) | 
O=C(CSc1ccc(-c2cccnc2)nn1)Nc1ccccc1C(F)(F)F | 12.4 µM (active) | 
CCc1nc(SCC(=O)Nc2ccc(N(C)C)cc2)n[nH]1 | 0.4 µM (active) | 
CCOc1ccc(NC(=O)C[n+]2ccc(N(C)C)cc2)cc1 | 25.8 µM (active) | 
COc1ccc2c(ccc[n+]2CC(=O)c2ccccc2)c1 | 9.29 µM (active) | 
COc1cccc(CN2CCN(c3nc4nonc4nc3N3CCCCC3)CC2=O)c1 | 5.55 µM (active) | 
CCCCOc1ccc(N2C(N)=NC(N)=NC23CCCCC3)cc1 | 22.2 µM (active) | 
CCCc1c(CC)c(=N)c2ccccc2n1C | 6.48 µM (active) | 
c1csc(CNc2ncnc3nc[nH]c23)c1 | inactive | 
CC(=O)NC[C@@H]1CN(c2ccc(N3CCOCC3)c(F)c2)C(=O)O1 | inactive | 
CO[C@@H]1[C@@H](OC2OC(C)C(OC3CC(C)(O)C(OC(=O)CC(C)C)C(C)O3)C(N(C)C)C2O)[C@@H](CC=O)C[C@@H](C)C(=O)/C=C\C2O[C@H]2C[C@@H](C)OC(=O)C[C@H]1OC(C)=O (stereo partly drawn) | 2.95 µM (active) | 
COc1ccc(NC(=S)N2CCC(Cc3ccccc3)CC2)cc1OC | 46.5 µM (active) | 
CCOC(=O)c1ccc2c(c1)n(CC)c(/C=C/N(C)c1ccccc1)[n+]2CC | 1.52 µM (active) | 
Cc1c(F)c(N2CCNC(C)C2)cc2c1c(=O)c(C(=O)O)cn2C1CC1 (stereo not drawn) | 5.98 µM (active) | 
Cc1ccc(CN2CCC(n3nccc3NC(=O)c3ccccc3C)CC2)o1 |  | 0.498 (active)
O=C(CNC(=O)C1CCCCC1)OC(C(=O)c1ccccc1)c1ccccc1 (stereo not drawn) | inactive | 
Cc1ccc(S(=O)(=O)Nc2ccc(C(=O)Nc3ccncc3)cc2)cc1 | 26.3 µM (active) | 
CCOc1ccc(S(=O)(=O)Nc2cc(S(=O)(=O)N(CC)CC)ccc2N2CCCC2)cc1 | 12.5 µM (active) | 
Cc1ccc(-n2c(-c3ccc(Cl)cc3)c[n+]3c2CCC3)cc1 | 4.64 µM (active) | 
N#Cc1cccc(NC(=O)Cn2c3[n+](c4ccc(C(F)(F)F)cc42)CCCCC3)c1 | 19.9 µM (active) | 
CCCCN(CCCNC(=O)C1CCN(C(=O)c2cc3sccc3n2C)CC1)Cc1ccccc1 | 9.82 µM (active) | 
COc1ccc2cc3cc(C(=O)Nc4ccc5c(c4)OCO5)oc3nc2c1 | 48.3 µM (active) | 
CCC(=O)OC1C(N(C)C)CC(C)O[C@H]1O[C@H]1[C@H](C)[C@@H](O[C@H]2CC(OC)[C@@H](O)C(C)O2)[C@H](C)C(=O)O[C@@H](CC)[C@](C)(O)[C@@H](O)[C@H](C)C(=O)[C@@H](C)C[C@]1(C)O (stereo partly drawn) | inactive | 
CCCc1cc(=O)oc2cc(OC(C)C(=O)NCc3ccccn3)c(Cl)cc12 (stereo not drawn) | 16.9 µM (active) | 
O=C(NCc1cccnc1)c1ccc(NS(=O)(=O)c2ccccc2)cc1 | 30.9 µM (active) | 
CCCCN(CCCNC(=O)c1ccc(CS(=O)(=O)c2ccc(OC)cc2)o1)Cc1ccccc1 |  | 0.163 (active)
CC1=Nc2cc(C(=O)N3CCCC3)ccc2Sc2ccc(C)cc21 |  | 0.151 (active)
